# NALP1 inh = NALP1 inhibition; inhibition, % at 10 µM; hit rate 0.61% among 280,000; AID 2071; S. cerevisiae NALP1/ASC/caspase-1 growth, X-gal OD620, 72 h; in the data active means inhibition mostly above about 24%, no sharp cut-off; inactive means mostly below about 32%
# NLRP3 yeast inh = blocks the NALP3 inflammasome reconstituted in yeast | AID 2825 | hit rate 0.39% among 330,000 | inhibition, % at 10 µM | Yeast reconstituted NLRP3/ASC/caspase-1, beta-gal luminescence, 24 h;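 active means inhibition of 50% or more; inactive means inhibition below 50%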;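 further: plate controls were induced DMSO wells for no effect and uninduced yeast grown without galactose for full effect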
# tim23-1 inh = inhibits growth of tim23-1 mutant yeast; AID 463212; inhibition, % at 20 µM; hit rate 1.3% among 330,000; S. cerevisiae tim23-1 growth, BacTiter-Glo luminescence, 24 h;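 active means growth inhibition of the mutant yeast at or above 50%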;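 further: temperature-sensitive mutant grown at 25 °C; plate controls were DMSO-treated mutant yeast for no effect and medium wells lacking yeast for full effect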
# tim10-1 inh = tim10-1 yeast growth inhibition. S. cerevisiae tim10-1 ts strain growth, BacTiter-Glo, 24 h. inhibition, % at 20 µM. hit rate 2.2% among 330,000. AID 463190;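 active means inhibition of at least 40%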;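 further: mutant grown at 25 °C; 0% = DMSO wells with yeast and 100% = wells holding no yeast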
# TIM10 inh = inhibits growth of TIM10 yeast strain | S. cerevisiae TIM10 strain growth, BacTiter-Glo luminescence, 24 h | inhibition, % at 10 µM | hit rate 1.4% among 330,000;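 active means inhibition of 40% or more at the single tested concentration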;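 further: wild-type TIM10 isogenic control strain grown at permissive 25 °C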
# tim10-1 conf = tim10-1 yeast growth inhibition, confirmed; shares compounds with tim10-1 inh; S. cerevisiae tim10-1 ts strain growth, BacTiter-Glo, 24 h; inhibition, % at 20 µM; hit rate 56% among 7,400; AID 463213;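 active means inhibition of yeast growth at or above a set limit in either of two repeat tests at 20 µM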;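 further: tim10-1 mutant grown at permissive 25 °C to find synthetic lethal compounds; 0% = DMSO yeast wells and 100% = medium wells without yeast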
# tim10 confirm = confirmation of TIM10 yeast growth inhibitors; shares compounds with TIM10 inh; hit rate 63% among 4,600; AID 463215; inhibition, % at 10 µM; S. cerevisiae tim10 strain growth, BacTiter-Glo luminescence, 24 h;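 active means inhibition of yeast growth at or above a set limit in either of two replicates at 10 µM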;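 further: this counterscreen used the strain with wild-type TIM10; 0% = yeast with DMSO and 100% = medium wells lacking yeast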
# tim23-1 conf = tim23-1 yeast growth inhibition, confirmed. shares compounds with tim23-1 inh. S. cerevisiae tim23-1 growth, BacTiter-Glo luminescence, 24 h. inhibition, % at 20 µM. hit rate 83% among 4,400;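 active means inhibition above about 39% in either of two replicate wells at 20 µM, limit read from the data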;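 further: temperature-sensitive tim23-1 mutant grown at 25 °C; 0% = DMSO wells with yeast and 100% = medium wells without yeast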
# Starred values were filed as active, the others as inactive; . = not tested or not shown. Only some compounds are listed: those with a hit (about 4% of all), similar ones and a draw of the others.
SMILES,NALP1 inh,NLRP3 yeast inh,tim23-1 inh,tim10-1 inh,TIM10 inh,tim10-1 conf,tim23-1 conf,others
COc1cc([N+](=O)[O-])ccc1NC(=O)CSc1n[nH]c(C(C)C)n1,2,-14,-1,1,-13,.,.,
Cc1ccc(/C=[N+](/C)[O-])cc1,10,5,7,7,-6,.,.,
C[C@@H]1COC(=O)[C@@H](Cc2ccc(F)cc2)C/C=C\C[C@@H](CC(=O)N[C@H](CO)Cc2ccccc2)C(=O)N1,.,8,-13,-8,11,.,.,
O=C1CC(c2ccccc2)CC(O)=C1C=Nc1cccc(Cl)c1 (stereo not given),34,4,85*,89*,90*,79*,85*,tim10 confirm=94*
COc1cc(/C=N/NC(=S)NC2CC3CC2C2C=CCC32)ccc1O (stereo not given),20,-14,75*,53*,-8,42*,62*,
Cc1ccc(C2CN(C)C3(C(=O)Nc4ccccc43)C23COc2ccccc2C3=O)cc1 (stereo not given),7,-19,53*,45*,29,37*,47*,
Cc1oc2c(c1C(=O)N1CCC(C)CC1)C(=O)c1ccccc1C2=O,14,16,74*,52*,45*,43*,67*,tim10 confirm=40*
CC(=O)OCCCN1c2ccccc2Nc2nnc(-c3ccccc3)cc21,2,23,51*,47*,51*,32*,49*,tim10 confirm=30*
Oc1ccccc1-c1cc(-c2cccc(F)c2)n[nH]1,11,30,64*,41*,23,19,52*,
CCCCn1c(N)c(N(CCOC)C(=O)c2c(CC)noc2C)c(=O)[nH]c1=O,.,9,10,12,0,.,.,
O=C(/C=C/c1cccs1)NC(=S)NNC(=O)c1ccccc1O,-9,48,64*,44*,42*,24,66*,tim10 confirm=42*
CCN1N=C(c2ccccc2)Cn2c1nc1ccccc12,37,13,52*,43*,28,44*,46*,
Cc1ccc(S(=O)(=O)NNC(=O)C2Cc3c(ccc4ccccc34)O2)cc1 (stereo not given),-15,12,22,28,20,.,.,
CC1CCN(C(=O)CSc2nc(C3CC3)nc3ccccc23)CC1,-18,-8,34,-14,-15,.,.,
CCc1ccc(NC2=CC(=O)CC(C)(C)C2)cc1,1,19,20,27,-13,.,.,
Cc1ccc(C2C3=C(CC(C)(C)CC3=O)NC3=C2C(=O)c2ccccc23)cc1 (stereo not given),32,21,25,30,15,.,.,
Fc1ccc(-c2ccnc3nc(N4CCOCC4)nn23)cc1,7,4,1,26,-5,.,.,
Cc1sc(NC(=O)c2ccco2)c(C(Nc2ccccn2)c2ccccc2)c1C (stereo not given),39,17,33,40,25,25,.,
CCCCN(C(=O)C(C)Oc1ccc(Br)cc1)c1c(N)n(Cc2ccccc2)c(=O)[nH]c1=O (stereo not given),8,12,10,19,5,.,.,
O=C(Nc1cccc(Cl)c1)Nc1cccc(Cl)c1,-5,11,18,1,7,.,.,
COc1cc(CN2CCNC(=O)C2CC(=O)NC2CCCC2)cc(OC)c1 (stereo not given),1,15,6,3,5,.,.,
COc1ccc2[nH]c3c(c2c1)CCNC3=O,.,14,12,4,12,.,.,
COc1ccc(C2=CC(=O)N(Nc3ccccc3)C2=O)cc1,-23,44,81*,49*,54*,50*,77*,tim10 confirm=55*
Cc1cc(C)n(-c2ccc(NC(=O)C3CCCCN3C(=O)c3ccoc3C)cc2)n1 (stereo not given),4,2,12,10,4,.,.,
Cc1cc(C)cc(OC(=O)CS(=O)c2ccc(C(F)(F)F)cc2[N+](=O)[O-])c1 (stereo not given),12,21,66*,51*,31,28*,68*,
CC(C)(C)c1nn(-c2ccccc2)c2[nH]c(=O)c(CNc3ccc4c(c3)OCCO4)cc12,-1,33,83*,68*,56*,65*,83*,tim10 confirm=44*

# From PubChem
